# Experimental data reported in publication PMC4081100, “A DNA-binding-site landscape and regulatory network analysis for NAC transcription factors in Arabidopsis thaliana”.
# What was measured:
# Experiment in all cases: universal protein binding microarray (PBM); transcription factors of Arabidopsis thaliana; high values mean tight binding
# [1] = target: T1, GST-ANAC092(1-176) (Arabidopsis thaliana, UniProt Q9FKA0 1-176); conditions: protein: recombinant; tags: GST; chain copies: 2; dsDNA, one strand shown
# T1 sequence: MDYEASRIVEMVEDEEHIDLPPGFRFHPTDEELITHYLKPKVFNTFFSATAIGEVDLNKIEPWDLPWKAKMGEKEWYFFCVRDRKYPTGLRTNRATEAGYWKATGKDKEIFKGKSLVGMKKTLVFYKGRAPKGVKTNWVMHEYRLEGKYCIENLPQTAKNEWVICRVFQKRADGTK
# Outline: (§1)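 Each value is a normalised enrichment score (E-score) describing binding. The GST-tagged proteins, NAC-domain, full-length or DNA-binding-domain, were induced in cells (zinc-finger proteins with zinc acetate added) and purified on glutathione–Sepharose 4B. They were applied at 200 to 500 nM final, in duplicate, to double-stranded custom all-10-mer Agilent 4 × 180K arrays, and gapped and ungapped 8-mers were scored.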
# [2] = target: GST-NTL6(1-168) (Arabidopsis thaliana, UniProt Q9SCK6 1-168); conditions: protein: recombinant; tags: GST; chain copies: 2; dsDNA, one strand shown
# Sequence of GST-NTL6(1-168) (Q9SCK6 1-168): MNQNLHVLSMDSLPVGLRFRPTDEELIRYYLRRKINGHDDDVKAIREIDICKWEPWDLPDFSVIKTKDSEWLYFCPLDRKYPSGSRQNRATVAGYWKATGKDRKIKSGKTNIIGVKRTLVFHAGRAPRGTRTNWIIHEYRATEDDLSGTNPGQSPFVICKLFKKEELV
# Outline: as §1
# [3] = target: T2, GST-ANAC019 NAC domain (Arabidopsis thaliana, UniProt Q9C932 14-162); conditions: protein: recombinant; tags: GST; chain copies: 2; dsDNA, one strand shown
# T2 sequence: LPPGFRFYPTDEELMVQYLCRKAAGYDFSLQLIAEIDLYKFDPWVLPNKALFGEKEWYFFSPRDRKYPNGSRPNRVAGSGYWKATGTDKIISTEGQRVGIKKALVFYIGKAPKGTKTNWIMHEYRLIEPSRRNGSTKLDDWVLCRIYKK
# Outline: as §1
# [4] = target: T3, GST-ANAC092(1-285) full length (Arabidopsis thaliana, UniProt Q9FKA0 1-285); conditions: protein: recombinant; tags: GST; chain copies: 2; dsDNA, one strand shown
# T3 sequence: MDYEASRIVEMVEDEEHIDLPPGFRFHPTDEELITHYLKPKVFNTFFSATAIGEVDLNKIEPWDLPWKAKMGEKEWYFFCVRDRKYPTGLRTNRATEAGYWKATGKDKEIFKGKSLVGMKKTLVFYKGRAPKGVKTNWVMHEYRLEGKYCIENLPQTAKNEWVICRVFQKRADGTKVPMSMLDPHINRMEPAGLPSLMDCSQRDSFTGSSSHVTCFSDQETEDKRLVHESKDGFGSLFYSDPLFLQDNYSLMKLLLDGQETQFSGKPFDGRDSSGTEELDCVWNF
# Outline: as §1
# [5] = target: T4, GST-NTL8 NAC domain (Arabidopsis thaliana, UniProt Q9XIN7 14-156); conditions: protein: recombinant; tags: GST; chain copies: 2; dsDNA, one strand shown
# T4 sequence: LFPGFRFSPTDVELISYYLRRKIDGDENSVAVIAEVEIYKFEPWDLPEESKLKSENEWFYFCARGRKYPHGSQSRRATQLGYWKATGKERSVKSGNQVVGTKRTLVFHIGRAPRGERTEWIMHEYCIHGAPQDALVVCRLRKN
# Outline: as §1
# [6] = target: T5, GST-SND1(1-203) (Arabidopsis thaliana, UniProt Q9LPI7 1-203); conditions: protein: recombinant; tags: GST; chain copies: 2; dsDNA, one strand shown
# T5 sequence: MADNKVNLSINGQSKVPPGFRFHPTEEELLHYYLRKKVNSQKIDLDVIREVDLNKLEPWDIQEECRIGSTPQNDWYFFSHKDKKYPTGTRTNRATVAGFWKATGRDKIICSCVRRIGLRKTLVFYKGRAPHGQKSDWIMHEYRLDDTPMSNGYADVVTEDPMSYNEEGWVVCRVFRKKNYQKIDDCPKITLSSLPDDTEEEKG
# Outline: as §1
# [7] = target: T6, GST-NST2(1-184) (Arabidopsis thaliana, UniProt Q9M274 1-184); conditions: protein: recombinant; tags: GST; chain copies: 2; dsDNA, one strand shown
# T6 sequence: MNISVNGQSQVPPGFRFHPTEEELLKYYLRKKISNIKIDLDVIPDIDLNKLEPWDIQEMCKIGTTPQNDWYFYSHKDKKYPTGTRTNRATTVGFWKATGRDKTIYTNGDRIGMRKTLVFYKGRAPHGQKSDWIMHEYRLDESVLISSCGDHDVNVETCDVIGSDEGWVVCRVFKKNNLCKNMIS
# Outline: as §1
# [8] = target: GST-WRKY1(266-371) (Arabidopsis thaliana, UniProt Q9SI37 266-371); conditions: protein: recombinant; tags: GST; dsDNA, one strand shown
# Sequence of GST-WRKY1(266-371) (Q9SI37 266-371): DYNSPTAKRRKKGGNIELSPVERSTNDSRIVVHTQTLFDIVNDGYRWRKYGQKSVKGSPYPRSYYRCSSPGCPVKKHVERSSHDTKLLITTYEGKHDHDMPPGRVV
# Outline: as §1
# [9] = target: T7, GST-ANAC055(1-171) (Arabidopsis thaliana, UniProt Q9LDY8 1-171); conditions: protein: recombinant; tags: GST; chain copies: 2; dsDNA, one strand shown
# T7 sequence: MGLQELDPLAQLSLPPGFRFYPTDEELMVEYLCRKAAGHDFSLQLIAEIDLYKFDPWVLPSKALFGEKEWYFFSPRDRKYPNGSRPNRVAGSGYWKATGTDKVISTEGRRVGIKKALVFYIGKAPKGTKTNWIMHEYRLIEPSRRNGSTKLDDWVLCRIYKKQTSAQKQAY
# Outline: as §1
# [10] = target: T8, GST-ATAF1 NAC domain (Arabidopsis thaliana, UniProt Q39013 7-158); conditions: protein: recombinant; tags: GST; chain copies: 2; dsDNA, one strand shown
# T8 sequence: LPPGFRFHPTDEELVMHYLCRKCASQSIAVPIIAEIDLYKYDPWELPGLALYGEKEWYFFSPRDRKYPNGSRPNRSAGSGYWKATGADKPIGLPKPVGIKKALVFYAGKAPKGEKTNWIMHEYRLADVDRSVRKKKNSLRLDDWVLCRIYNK
# Outline: as §1
# [11] = target: T9, GST-NAP(1-166) (Arabidopsis thaliana, UniProt O49255 1-166); conditions: protein: recombinant; tags: GST; chain copies: 2; dsDNA, one strand shown
# T9 sequence: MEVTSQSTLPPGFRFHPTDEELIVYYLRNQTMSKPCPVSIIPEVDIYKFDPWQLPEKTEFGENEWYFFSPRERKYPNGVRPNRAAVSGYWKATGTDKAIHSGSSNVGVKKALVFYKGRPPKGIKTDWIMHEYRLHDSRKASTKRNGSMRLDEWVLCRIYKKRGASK
# Outline: as §1
sequence,measurement,setting,value
GCTTTCCC,binding signal,[1],0.124 E-score
same,binding signal,[2],0.142 E-score
same,binding signal,[3],0.0714 E-score
same,binding signal,[4],0.117 E-score
same,binding signal,[5],0.423 E-score
same,binding signal,[6],0.0912 E-score
AGGAAAGG,binding signal,[1],0.0968 E-score
same,binding signal,[2],0.0725 E-score
same,binding signal,[3],0.0699 E-score
same,binding signal,[7],0.064 E-score
same,binding signal,[5],0.44 E-score
same,binding signal,[6],0.136 E-score
CTGACTTC,binding signal,[3],0.0546 E-score
same,binding signal,[5],0.113 E-score
same,binding signal,[6],0.0589 E-score
same,binding signal,[8],0.412 E-score
GAAGTAAC,binding signal,[1],0.249 E-score
same,binding signal,[2],0.381 E-score
same,binding signal,[9],0.106 E-score
same,binding signal,[10],0.0921 E-score
same,binding signal,[4],0.325 E-score
same,binding signal,[7],0.301 E-score
same,binding signal,[5],0.413 E-score
same,binding signal,[6],0.333 E-score
GGGGAAAC,binding signal,[1],0.177 E-score
same,binding signal,[2],0.17 E-score
same,binding signal,[3],0.152 E-score
same,binding signal,[4],0.217 E-score
same,binding signal,[11],0.12 E-score
same,binding signal,[5],0.412 E-score
same,binding signal,[6],0.209 E-score
TAAAGTCA,binding signal,[10],0.0969 E-score
same,binding signal,[4],0.0547 E-score
same,binding signal,[6],0.0751 E-score
same,binding signal,[8],0.465 E-score
ACGTTGAC,binding signal,[4],0.144 E-score
same,binding signal,[11],0.0955 E-score
same,binding signal,[6],0.127 E-score
same,binding signal,[8],0.489 E-score
AAGGGTCA,binding signal,[2],0.0797 E-score
same,binding signal,[6],0.0922 E-score
same,binding signal,[8],0.409 E-score
GTCAAGAA,binding signal,[1],0.0716 E-score
same,binding signal,[9],0.0615 E-score
same,binding signal,[10],0.114 E-score
same,binding signal,[4],0.124 E-score
same,binding signal,[11],0.0595 E-score
same,binding signal,[7],0.0986 E-score
same,binding signal,[6],0.052 E-score
same,binding signal,[8],0.436 E-score
ACCGTTGA,binding signal,[1],0.112 E-score
same,binding signal,[4],0.205 E-score
same,binding signal,[11],0.132 E-score
same,binding signal,[6],0.123 E-score
same,binding signal,[8],0.404 E-score
CTTGACCC,binding signal,[5],0.0908 E-score
same,binding signal,[6],0.0887 E-score
same,binding signal,[8],0.477 E-score
TCAGTCAA,binding signal,[10],0.0626 E-score
same,binding signal,[5],0.0655 E-score
same,binding signal,[6],0.0688 E-score
same,binding signal,[8],0.473 E-score
CTGTTGAC,binding signal,[1],0.105 E-score
same,binding signal,[3],0.107 E-score
same,binding signal,[4],0.0644 E-score
same,binding signal,[6],0.0669 E-score
same,binding signal,[8],0.48 E-score
AAGTCAAG,binding signal,[2],0.113 E-score
same,binding signal,[10],0.0757 E-score
same,binding signal,[4],0.14 E-score
same,binding signal,[7],0.0657 E-score
same,binding signal,[6],0.0903 E-score
same,binding signal,[8],0.479 E-score
TAGGGAAA,binding signal,[1],0.106 E-score
same,binding signal,[2],0.177 E-score
same,binding signal,[3],0.0861 E-score
same,binding signal,[10],0.088 E-score
same,binding signal,[4],0.115 E-score
same,binding signal,[5],0.438 E-score
same,binding signal,[6],0.0953 E-score
CTTAAGGA,binding signal,[2],0.401 E-score
same,binding signal,[7],0.0872 E-score
same,binding signal,[5],0.179 E-score
same,binding signal,[6],0.265 E-score
same,binding signal,[8],0.07 E-score
CGTCAAAG,binding signal,[1],0.0844 E-score
same,binding signal,[3],0.0986 E-score
same,binding signal,[4],0.149 E-score
same,binding signal,[7],0.102 E-score
same,binding signal,[6],0.199 E-score
same,binding signal,[8],0.427 E-score
AGTCAGAA,binding signal,[4],0.0656 E-score
same,binding signal,[11],0.0823 E-score
same,binding signal,[7],0.119 E-score
same,binding signal,[6],0.101 E-score
same,binding signal,[8],0.416 E-score
AAAGTCAA,binding signal,[2],0.0854 E-score
same,binding signal,[9],0.0717 E-score
same,binding signal,[10],0.118 E-score
same,binding signal,[7],0.0787 E-score
same,binding signal,[6],0.118 E-score
same,binding signal,[8],0.49 E-score
GCGTCAAC,binding signal,[1],0.119 E-score
same,binding signal,[3],0.0778 E-score
same,binding signal,[4],0.109 E-score
same,binding signal,[7],0.0734 E-score
same,binding signal,[6],0.192 E-score
same,binding signal,[8],0.443 E-score
AGTCTACG,binding signal,[3],0.0568 E-score
same,binding signal,[6],0.115 E-score
same,binding signal,[8],0.401 E-score
AGGGAAAG,binding signal,[1],0.0861 E-score
same,binding signal,[2],0.115 E-score
same,binding signal,[3],0.129 E-score
same,binding signal,[5],0.473 E-score
same,binding signal,[6],0.114 E-score
AAGGAAGC,binding signal,[1],0.219 E-score
same,binding signal,[2],0.43 E-score
same,binding signal,[9],0.0894 E-score
same,binding signal,[4],0.13 E-score
same,binding signal,[7],0.185 E-score
same,binding signal,[5],0.188 E-score
same,binding signal,[6],0.175 E-score
GTCAAAGA,binding signal,[9],0.078 E-score
same,binding signal,[4],0.0725 E-score
same,binding signal,[7],0.053 E-score
same,binding signal,[6],0.167 E-score
same,binding signal,[8],0.469 E-score
GTCAGTCA,binding signal,[4],0.1 E-score
same,binding signal,[6],0.0958 E-score
same,binding signal,[8],0.426 E-score
CGTAGTCA,binding signal,[3],0.0805 E-score
same,binding signal,[10],0.117 E-score
same,binding signal,[6],0.161 E-score
same,binding signal,[8],0.405 E-score
AATTGACT,binding signal,[2],0.0713 E-score
same,binding signal,[9],0.0891 E-score
same,binding signal,[10],0.141 E-score
same,binding signal,[4],0.0602 E-score
same,binding signal,[7],0.125 E-score
same,binding signal,[6],0.0673 E-score
same,binding signal,[8],0.46 E-score
CTTAGTCA,binding signal,[2],0.243 E-score
same,binding signal,[10],0.101 E-score
same,binding signal,[5],0.091 E-score
same,binding signal,[6],0.118 E-score
same,binding signal,[8],0.424 E-score
CGAAGGAA,binding signal,[1],0.176 E-score
same,binding signal,[2],0.473 E-score
same,binding signal,[9],0.0644 E-score
same,binding signal,[10],0.057 E-score
same,binding signal,[4],0.0784 E-score
same,binding signal,[11],0.0729 E-score
same,binding signal,[7],0.17 E-score
same,binding signal,[5],0.459 E-score
same,binding signal,[6],0.3 E-score
CCTTTGAC,binding signal,[5],0.0589 E-score
same,binding signal,[6],0.101 E-score
same,binding signal,[8],0.475 E-score
GTCAAGCA,binding signal,[4],0.106 E-score
same,binding signal,[6],0.0699 E-score
same,binding signal,[8],0.44 E-score
AGGAAACC,binding signal,[2],0.0999 E-score
same,binding signal,[4],0.13 E-score
same,binding signal,[5],0.482 E-score
same,binding signal,[6],0.0696 E-score
